Laboratory results from the supplement of paper PMC10849652.
Of roughly 7,900 targets only a part is listed; those with a hit were picked by preference. About 0.6% of all pairs of compound and target were hits.

compound: c1cn2cc(-c3ccc4cn[nH]c4c3)nc(Nc3ccc(N4CCOCC4)cc3)c2n1 [entospletinib]; test: log2 fold change, soluble protein after heating vs DMSO (PISA); higher = thermal stabilisation; K562 cells, 10 uM, 30 min; active = over 0.2 and 3.5 SD of the protein, either way, in both replicates (recomputed)
Outline: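 Soluble protein was quantified by TMTpro 16plex LC-MS/MS after channel sums were equalised. It was obtained as the supernatant after 21,000xg for 90 min from pooled aliquots of K562 cells (2×10^6 cells/mL, 10 μM compound, 30 min) heated for 3 min across 48°C-58°C and extracted in PBS with 0.5% NP-40 at 4°C. Thermal stability values are relative to control samples and come from duplicates. They are given as log2 fold changes.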

Sequence of UniProt Q03252 (Q03252 whole entry, looked up): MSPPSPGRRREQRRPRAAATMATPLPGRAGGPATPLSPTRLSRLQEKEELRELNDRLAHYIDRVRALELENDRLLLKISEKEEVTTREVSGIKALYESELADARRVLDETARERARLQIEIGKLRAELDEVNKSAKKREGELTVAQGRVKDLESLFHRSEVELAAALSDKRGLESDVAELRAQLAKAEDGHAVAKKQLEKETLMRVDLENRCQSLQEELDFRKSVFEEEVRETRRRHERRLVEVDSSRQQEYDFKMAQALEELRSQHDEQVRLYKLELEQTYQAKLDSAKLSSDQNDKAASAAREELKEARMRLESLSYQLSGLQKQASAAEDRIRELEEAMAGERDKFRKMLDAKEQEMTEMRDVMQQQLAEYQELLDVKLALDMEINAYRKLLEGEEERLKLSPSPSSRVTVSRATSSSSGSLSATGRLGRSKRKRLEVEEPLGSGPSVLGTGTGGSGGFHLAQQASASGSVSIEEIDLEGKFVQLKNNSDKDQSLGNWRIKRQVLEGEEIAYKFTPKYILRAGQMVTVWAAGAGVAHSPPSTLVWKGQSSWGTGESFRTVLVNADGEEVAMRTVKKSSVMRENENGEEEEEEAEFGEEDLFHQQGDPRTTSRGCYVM
Sequence of UniProt Q8NE86 (Q8NE86 whole entry, looked up): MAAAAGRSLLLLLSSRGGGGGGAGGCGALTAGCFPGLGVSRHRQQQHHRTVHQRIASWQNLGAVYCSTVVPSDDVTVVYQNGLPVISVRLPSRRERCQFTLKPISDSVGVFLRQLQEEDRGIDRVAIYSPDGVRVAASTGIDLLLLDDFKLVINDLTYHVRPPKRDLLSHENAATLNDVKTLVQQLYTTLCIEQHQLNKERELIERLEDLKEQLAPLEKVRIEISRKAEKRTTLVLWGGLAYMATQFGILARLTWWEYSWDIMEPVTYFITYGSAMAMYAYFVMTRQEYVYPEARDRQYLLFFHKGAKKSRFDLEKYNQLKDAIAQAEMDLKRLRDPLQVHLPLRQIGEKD
Sequence of UniProt Q14676 (Q14676 whole entry, looked up): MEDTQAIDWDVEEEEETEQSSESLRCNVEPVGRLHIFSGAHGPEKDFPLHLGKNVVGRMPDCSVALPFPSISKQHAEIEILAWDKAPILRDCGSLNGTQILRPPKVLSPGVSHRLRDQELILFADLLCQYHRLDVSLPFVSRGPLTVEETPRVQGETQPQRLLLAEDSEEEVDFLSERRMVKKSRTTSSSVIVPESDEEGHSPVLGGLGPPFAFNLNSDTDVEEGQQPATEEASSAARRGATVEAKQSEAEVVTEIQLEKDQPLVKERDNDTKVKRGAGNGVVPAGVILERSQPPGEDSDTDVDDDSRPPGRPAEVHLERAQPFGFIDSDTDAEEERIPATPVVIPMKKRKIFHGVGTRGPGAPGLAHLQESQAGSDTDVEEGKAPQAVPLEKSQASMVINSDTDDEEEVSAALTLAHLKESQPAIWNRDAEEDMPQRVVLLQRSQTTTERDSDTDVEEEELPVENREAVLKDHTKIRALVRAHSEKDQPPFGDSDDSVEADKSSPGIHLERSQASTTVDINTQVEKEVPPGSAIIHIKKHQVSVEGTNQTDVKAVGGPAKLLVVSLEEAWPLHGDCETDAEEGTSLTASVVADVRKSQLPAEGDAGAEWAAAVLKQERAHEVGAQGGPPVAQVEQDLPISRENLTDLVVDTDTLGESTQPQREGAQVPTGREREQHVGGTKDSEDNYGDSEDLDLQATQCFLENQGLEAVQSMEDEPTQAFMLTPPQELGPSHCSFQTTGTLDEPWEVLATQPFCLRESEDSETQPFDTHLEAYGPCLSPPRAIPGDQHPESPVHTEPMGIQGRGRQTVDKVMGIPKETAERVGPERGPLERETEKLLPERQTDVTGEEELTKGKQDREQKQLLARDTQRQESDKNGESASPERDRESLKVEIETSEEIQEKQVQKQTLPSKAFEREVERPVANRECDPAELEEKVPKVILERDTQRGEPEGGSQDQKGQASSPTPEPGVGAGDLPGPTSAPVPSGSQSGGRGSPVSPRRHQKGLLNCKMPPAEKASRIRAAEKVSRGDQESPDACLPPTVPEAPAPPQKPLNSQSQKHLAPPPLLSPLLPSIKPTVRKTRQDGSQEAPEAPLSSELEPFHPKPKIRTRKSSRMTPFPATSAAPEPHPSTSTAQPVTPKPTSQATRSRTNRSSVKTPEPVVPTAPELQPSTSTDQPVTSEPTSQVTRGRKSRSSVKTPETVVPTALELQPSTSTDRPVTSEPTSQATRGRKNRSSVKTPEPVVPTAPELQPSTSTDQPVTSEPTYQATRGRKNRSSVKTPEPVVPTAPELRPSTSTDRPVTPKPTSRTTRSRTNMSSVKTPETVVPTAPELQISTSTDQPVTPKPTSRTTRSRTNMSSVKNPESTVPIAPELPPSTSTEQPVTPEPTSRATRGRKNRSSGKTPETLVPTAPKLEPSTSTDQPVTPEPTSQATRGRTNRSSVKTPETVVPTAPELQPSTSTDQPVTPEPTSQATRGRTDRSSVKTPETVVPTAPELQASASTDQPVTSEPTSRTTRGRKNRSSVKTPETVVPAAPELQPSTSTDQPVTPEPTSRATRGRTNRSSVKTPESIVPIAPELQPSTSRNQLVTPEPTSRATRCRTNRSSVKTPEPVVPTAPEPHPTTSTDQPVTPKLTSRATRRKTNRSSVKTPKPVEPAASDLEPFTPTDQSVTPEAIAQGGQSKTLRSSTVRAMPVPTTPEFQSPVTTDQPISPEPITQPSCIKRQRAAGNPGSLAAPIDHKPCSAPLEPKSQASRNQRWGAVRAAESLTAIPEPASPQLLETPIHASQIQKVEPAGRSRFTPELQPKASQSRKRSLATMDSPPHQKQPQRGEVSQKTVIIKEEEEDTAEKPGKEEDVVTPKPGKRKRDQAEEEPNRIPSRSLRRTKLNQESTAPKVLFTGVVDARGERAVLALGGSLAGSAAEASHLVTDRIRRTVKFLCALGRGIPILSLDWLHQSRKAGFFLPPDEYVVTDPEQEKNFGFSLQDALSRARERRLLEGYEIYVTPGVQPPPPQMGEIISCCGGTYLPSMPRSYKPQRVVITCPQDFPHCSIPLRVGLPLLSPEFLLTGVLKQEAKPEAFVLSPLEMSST
Sequence of UniProt Q86X29 (Q86X29 whole entry, looked up): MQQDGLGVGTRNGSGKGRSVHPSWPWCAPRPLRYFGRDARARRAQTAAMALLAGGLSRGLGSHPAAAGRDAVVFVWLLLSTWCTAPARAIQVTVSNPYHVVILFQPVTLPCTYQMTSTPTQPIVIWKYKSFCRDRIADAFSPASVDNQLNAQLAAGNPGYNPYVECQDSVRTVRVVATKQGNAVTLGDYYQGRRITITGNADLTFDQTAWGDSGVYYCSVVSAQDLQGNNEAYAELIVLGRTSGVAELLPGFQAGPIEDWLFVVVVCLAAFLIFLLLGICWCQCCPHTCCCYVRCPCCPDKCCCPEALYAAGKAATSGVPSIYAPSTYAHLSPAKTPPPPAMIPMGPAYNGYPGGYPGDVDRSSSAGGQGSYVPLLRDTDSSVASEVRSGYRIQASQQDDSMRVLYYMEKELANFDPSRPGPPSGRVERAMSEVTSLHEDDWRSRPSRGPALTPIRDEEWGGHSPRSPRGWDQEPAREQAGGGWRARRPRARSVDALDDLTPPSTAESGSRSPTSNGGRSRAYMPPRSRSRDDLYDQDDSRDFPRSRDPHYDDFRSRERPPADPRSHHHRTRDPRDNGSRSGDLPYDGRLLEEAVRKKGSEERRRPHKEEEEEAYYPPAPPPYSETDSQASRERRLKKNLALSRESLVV
Sequence of UniProt P28290 (P28290 whole entry, looked up): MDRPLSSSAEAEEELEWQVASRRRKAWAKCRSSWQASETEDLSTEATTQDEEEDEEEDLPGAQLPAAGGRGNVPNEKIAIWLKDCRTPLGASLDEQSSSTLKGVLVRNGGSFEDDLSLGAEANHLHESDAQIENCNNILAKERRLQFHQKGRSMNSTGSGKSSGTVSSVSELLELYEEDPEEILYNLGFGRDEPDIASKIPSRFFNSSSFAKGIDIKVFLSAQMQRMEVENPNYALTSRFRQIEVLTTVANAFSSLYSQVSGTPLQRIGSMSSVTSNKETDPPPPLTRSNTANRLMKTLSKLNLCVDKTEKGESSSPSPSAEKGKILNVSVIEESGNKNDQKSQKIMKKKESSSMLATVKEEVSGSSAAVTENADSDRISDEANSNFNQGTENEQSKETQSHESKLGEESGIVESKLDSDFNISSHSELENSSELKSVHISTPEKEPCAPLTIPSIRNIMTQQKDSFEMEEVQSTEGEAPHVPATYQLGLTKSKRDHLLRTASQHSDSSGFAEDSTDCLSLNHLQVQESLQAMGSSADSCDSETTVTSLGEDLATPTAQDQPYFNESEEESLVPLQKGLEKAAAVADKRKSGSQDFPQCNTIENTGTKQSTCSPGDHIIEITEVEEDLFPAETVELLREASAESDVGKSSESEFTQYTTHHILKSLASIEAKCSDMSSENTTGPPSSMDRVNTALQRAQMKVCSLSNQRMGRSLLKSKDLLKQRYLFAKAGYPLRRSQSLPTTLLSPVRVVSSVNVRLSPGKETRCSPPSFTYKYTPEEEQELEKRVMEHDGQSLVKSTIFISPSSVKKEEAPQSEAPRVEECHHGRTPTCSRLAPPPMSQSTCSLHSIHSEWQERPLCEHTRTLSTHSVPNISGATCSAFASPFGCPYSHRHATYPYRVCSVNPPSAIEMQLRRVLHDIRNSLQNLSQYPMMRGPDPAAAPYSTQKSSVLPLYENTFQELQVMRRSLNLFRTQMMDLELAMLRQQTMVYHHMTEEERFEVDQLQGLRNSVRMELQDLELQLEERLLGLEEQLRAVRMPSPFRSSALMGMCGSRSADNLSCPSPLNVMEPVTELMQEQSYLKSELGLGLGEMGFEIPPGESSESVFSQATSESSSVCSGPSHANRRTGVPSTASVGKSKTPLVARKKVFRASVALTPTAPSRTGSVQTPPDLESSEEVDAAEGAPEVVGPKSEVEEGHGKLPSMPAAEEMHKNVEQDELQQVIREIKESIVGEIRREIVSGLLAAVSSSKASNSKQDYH
Sequence of UniProt O15243 (O15243 whole entry, looked up): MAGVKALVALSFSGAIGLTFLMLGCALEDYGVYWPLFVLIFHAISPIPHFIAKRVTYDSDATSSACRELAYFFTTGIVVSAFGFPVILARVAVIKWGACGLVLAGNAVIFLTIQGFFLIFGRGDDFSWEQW

log2 fold change, inactive:
MAGI1 (UniProt Q96QZ7) 0
KCNK5 (UniProt O95279) 0.171
KPNA4 (UniProt O00629) -0.058
MBLAC1 (UniProt A4D2B0) 0.083
MED17 (UniProt Q9NVC6) -0.068
MFN1 (UniProt Q8IWA4) -0.028
IRAK4 (UniProt Q9NWZ3) 0.096
KMT2C isoform 3 (UniProt Q8NEZ4) 0.052
MIER1 isoform 12 (UniProt Q8N108) -0.002
MDN1 (UniProt Q9NU22) -0.123
MAGOHB (UniProt Q96A72) 0.097
IGFBP2 (UniProt P18065) 0.092
LDLR (UniProt P01130) -0.008
LSS (UniProt P48449) 0.004
LMNA (UniProt P02545) -0.025
KTN1 (UniProt Q86UP2) -0.043
MAIP1 (UniProt Q8WWC4) -0.003
LSR (UniProt Q86X29) -0.006
MDC1 (UniProt Q14676) -0.054
KIF3B (UniProt O15066) 0.23
MAP3K4 isoform 2 (UniProt Q9Y6R4) 0.02
IKZF1 (UniProt Q13422) 0.042
MAP4 isoform 5 (UniProt P27816) -0.07
KLC2 (UniProt Q9H0B6) 0.011
MCU (UniProt Q8NE86) 0.031
MED22 (UniProt Q15528) -0.143
LEPROT (UniProt O15243) 0.029
INPP1 (UniProt P49441) 0.017
ITPRID2 (UniProt P28290) -0.017
LDAH isoform 2 (UniProt Q9H6V9) 0.016
IP6K1 (UniProt Q92551) -0.029
ING5 (UniProt Q8WYH8) -0.058
LMNB2 (UniProt Q03252) -0.082
